# Screening results as filed in PubChem BioAssay.
# DT40 TDP1 CPT – growth inhibition of DT40 Tdp1-/-;hTDP1 cells with camptothecin (screen for TDP1 inhibitors); chicken DT40 Tdp1-/-;hTDP1 cells + 20 nM CPT, ATP luminescence, 48 h; Potency, µM (top dose mostly 46.2 µM), without a hit: at the highest dose activity change, negative = growth inhibition, actives largely listed as inhibitors; 12% of 420,000 active; further: potency means the concentration at half of the fitted maximal effect; on the % scale 0 is the no-effect control and ±100 the full control effect; nearly all actives have a fitted effect of over 55% in size
#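 Chicken DT40 Tdp1-/- cells stably complemented with human TDP1 were seeded at 400 cells/well in medium containing 20 nM camptothecin, exposed to pin-transferred compounds, and grown at 37 °C for at least 48 hr. Viability was read as ATP luminescence.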
# DT40 TDP1 no CPT – qHTS for Inhibitors of human tyrosyl-DNA phosphodiesterase 1 (TDP1): qHTS in cells in absence of CPT. DT40 Tdp1-/- hTDP1 cells, no CPT, ATP luminescence, 48 h. Potency, µM (doses to about 46.2 µM), for the others: top-dose activity change, negative = growth inhibition, most hits filed as inhibitors. 15% of 420,000 active. AID 686978, 2013; further: potency means the concentration at half of the fitted maximal effect; on the % scale 0 is the no-effect control and ±100 the full control effect; nearly all actives have a fitted effect of over 55% in size
#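 Compound effects on proliferation are scored in DT40 Tdp1-/-;hTDP1 cells in the absence of CPT. ATP levels (CellTiter-Glo luminescence) are recorded after a ≥48 hr, 37 °C incubation.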
# DRD3 agonist – activates the human D3 dopamine receptor; P35462; D3R DiscoveRx beta-arrestin cells, luminescence, 90 min; max activation, %; 0.58% of 410,000 active; AID 652048; in the data active means max activation above about 30%; further: 0% is about no effect
# Target sequence (P35462 whole entry, looked up): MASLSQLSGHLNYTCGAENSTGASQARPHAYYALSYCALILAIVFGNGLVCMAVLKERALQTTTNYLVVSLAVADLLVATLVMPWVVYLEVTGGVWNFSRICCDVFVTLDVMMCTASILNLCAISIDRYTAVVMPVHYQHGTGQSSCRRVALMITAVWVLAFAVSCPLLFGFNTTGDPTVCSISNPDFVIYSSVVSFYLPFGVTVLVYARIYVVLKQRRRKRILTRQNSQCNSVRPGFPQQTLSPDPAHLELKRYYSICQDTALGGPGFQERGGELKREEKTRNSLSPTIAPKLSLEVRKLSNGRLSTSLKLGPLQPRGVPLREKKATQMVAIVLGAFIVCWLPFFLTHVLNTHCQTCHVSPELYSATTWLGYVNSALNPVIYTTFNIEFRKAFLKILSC
#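 Agonist-mode cell screen: cells plated at 1500/well and incubated overnight at 37 °C, then exposed to library compounds for 90 min at 37 °C. Detection reagent was added for 30–60 min at room temperature, and luminescence was read.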
# IL-1B inflam inh – inhibitors of inflammasome signaling (IL-1 beta secretion); AID 743279; 4.7% of 360,000 active; activity change, % at 57.5 µM; THP-1 LPS/ATP IL-1B secretion, AlphaLISA, 16 h; active compounds read low; in the data active means activity change below about -50%; inconclusive means mostly about -30% to -49%; further: on the % scale 0 is the no-effect control and ±100 the full control effect
#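 THP-1 cells pretreated 1 hr with compounds (up to 57.5 uM final), then stimulated with LPS (250 ng/mL final) plus ATP (1.25 mM final); secreted IL-1B measured by AlphaLISA after 16 hr, decreased signal indicating inhibition.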
# ClpP mod – qHTS Assay for Activators of ClpP. Potency, µM (titrated, usually from 57.5 µM), inactives show top-dose activity change, negative = active. 1.9% of 340,000 active. purified B. subtilis ClpP, FRET peptide cleavage, 20 min; active means well fitted falling curve with a large enough effect; inconclusive means small, poorly fitted or top-dose-only effect; inactive means no such curve, though single readings can be large or run the other way; further: potency means the concentration at half of the fitted maximal effect; the source files actives as falling curves though it sought activators and does not explain the sign; nearly all actives have a fitted effect of over 65% in size
# Target sequence (P80244 whole entry, looked up): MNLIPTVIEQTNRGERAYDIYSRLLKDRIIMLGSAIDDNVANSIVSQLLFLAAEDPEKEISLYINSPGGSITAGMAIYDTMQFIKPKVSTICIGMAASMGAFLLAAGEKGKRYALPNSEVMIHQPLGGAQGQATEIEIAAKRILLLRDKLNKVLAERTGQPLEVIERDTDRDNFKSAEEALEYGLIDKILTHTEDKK
#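 FRET quenching reversal measured ClpP activation: 10 microg/mL B. subtilis ClpP at pH 8 with the FRET-FV decapeptide, read at 430 nm after 320 nm excitation. The 20-min minus 0-min signal was scaled between DMSO/no-enzyme wells and ADEP (5.8 microM final).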
# D3 antag – blocks the human D3 dopamine receptor; D3R cells, DiscoveRx beta-arrestin luminescence, antagonist mode; active compounds read low; max response, negative = inhibition, %; 2.5% of 360,000 active; AID 652054; in the data active means max response below about -50%; inconclusive means no clear call, values can overlap the other calls; further: on the % scale 0 is the no-effect control and ±100 the full control effect
#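 Cells plated overnight at 1500 cells/well, then exposed to library compounds with dopamine controls for 90 minutes at 37 degrees C. DiscoveRx reagent added for 30–60 minutes at room temperature; luminescence read, quantitative HTS format.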
# The depositor's hits bear a star; ? = inconclusive; . = not tested or not shown; [ ] = dose if it differs, or a comment. Compounds with a hit are over-represented: about 21% of the library has one in this group of screens. Unless noted, the call rests on the fitted dose curve; in most records, active means well fitted inhibition curve with a large enough effect; inconclusive means small, poorly fitted or top-dose-only effect; inactive means flat fitted curve, though single readings scatter.
SMILES,DT40 TDP1 CPT,DT40 TDP1 no CPT,DRD3 agonist,IL-1B inflam inh,ClpP mod,D3 antag
CN(Cc1cn(C)nc1-c1ccc(Oc2ccccc2)cc1)Cc1cnc2ccccn12,?,21µM*,0,-5,-5%,3
CCCCC(=O)Nc1cccc(-c2nc3ncccc3o2)c1,-21%,-28%,19,-25,16µM*,4
CC(=O)NC1C(=O)N(CCN2CCOCC2)c2ccc(C)cc21 (configuration not stated),0%,9%,1,-17,-8%,-2
Clc1ccc(-c2nnc(-c3ccccc3)o2)cn1,3%,2%,13,-1,-1%,9
COc1ccc(NC(=O)CSc2nnc(NC(=O)c3ccco3)s2)cc1,-20%,12%,2,-17,1%,-11
O=C(Nc1cccnc1)c1cc(-c2cccc(Br)c2)nc2ccccc12,?,16µM*,3,1,-3%,22
CCOC(=O)c1c(C)[nH]c(C)c1C(=O)CSc1nc2ccccc2[nH]1,-73%,-74%,-10,-2,1%,-6
CC(=O)Nc1ccc(NC(=O)c2nc(S(=O)(=O)Cc3cccc(C)c3)ncc2Cl)cc1,0.058µM*,0.046µM*,-28,-100*,.,-75*
COc1ccc(NS(=O)(=O)c2ccc(N3CCCCC3)c(NC(=O)C(C)NC(N)=O)c2)cc1 (configuration not stated),?,?,0,-8,-1%,-4
NC(=O)CSc1cn(Cc2ccccc2)c2ccccc12,?,?,1,-65*,.,2
CCOC(=O)C1(C)/C(=N/Nc2cccc(Cl)c2)C(=O)C(=O)N1c1ccccc1 (configuration not stated),-30%,-24%,-7,18,2%,-75*
O=C(Cc1ccc(Cl)cc1)N/N=C/c1c(Cl)cccc1Cl,-20%,?,3,14,1%,-8
COc1ccc2nc(NC(=O)C3CCN(S(=O)(=O)c4cccc5nsnc45)CC3)sc2c1,15µM*,?,3,-77*,-6%,14
CCN(CC)C(=S)SCC(=O)Nc1ccc(F)cc1,21µM*,?,5,-26,0%,5
Nc1cc(S(=O)(=O)N2CCOCC2)ccc1Oc1cccc(Br)c1,?,?,-2,-61*,-2%,-18
CCOc1ccc(CCN2C(=S)N([C@@H](Cc3ccc(O)cc3)CN3CCC[C@@H]3CN3C(=S)NC[C@@H]3Cc3ccccc3)C[C@@H]2Cc2ccc(O)cc2)cc1,3.7µM*,4.1µM*,-22,?,-2%,0
COc1ccc(C(=O)Nc2ccccc2N2CCN(C(=O)c3ccccc3)CC2)cc1Br,?,?,2,?,?,16
CCC(=O)N1CCc2cc(S(=O)(=O)NCCC(=O)NCc3ccc(F)cc3)ccc21,-18%,?,4,-3,-1%,2
Cc1nc(NCc2ccc3c(c2)OCO3)c2oc3ccccc3c2n1,-21%,-26%,8,-52*,-5%,10
O=C(CCCN1C(=O)/C(=C/c2ccccc2Cl)SC1=S)N1CCCC1,?,21µM*,-3,-66*,3%,-9
CCN(CC)CCNC(=S)Nc1ccc2nc(N3CCN(CC)CC3)cc(C)c2c1,?,?,-14,-59*,4%,-24
COCCNC(=O)c1cc2c(s1)-c1ccc(Cl)cc1SC2,-17%,?,-7,-57*,.,9
COc1ccc(OC)c(S(=O)(=O)N2CCN(Cc3nc4ccc(C)cc4o3)CC2)c1,?,-11%,0,.,0%,.
Cc1ccc(C)c(Nc2nn3c(=O)c4ccc(C(=O)NC5CCCCC5)cc4nc3s2)c1,7.3µM*,8.2µM*,-5,.,4%,.
CCC/C(=C1/c2ccccc2C(=O)N1c1ccccc1)c1ccc2c(c1)OCCO2,?,-28%,-1,34,-8%,-2
SMILES,DT40 TDP1 CPT,DT40 TDP1 no CPT,DRD3 agonist,IL-1B inflam inh,ClpP mod,D3 antag
Cc1cccc(-n2c3nc(=O)[nH]c(=O)c-3cc3ccc(Cl)cc32)c1C,?,8.2µM*,5,.,?,.
Cc1nc2sccn2c1CN1Cc2ccccc2OC(c2ccccc2F)C1 (configuration not stated),6%[9.04 µM],18µM*,.,.,.,.
Cc1cc2c(cc1C)N[C@]1(C[C@H]3CCC(=O)N4CC[C@@H](C1)[C@@H]34)C(=Nc1ccccc1C)N2,-81%,?,.,.,0%,.
CCCCCCCCCCCC[n+]1ccc(/C=C/c2c[nH]c3ccccc23)c2ccccc21,2.5µM*,2.2µM*,.,.,-3%,.
COc1ccc(Cl)cc1NC(=O)N1CC(=O)Nc2sc3c(c2C1c1ccccc1)CCCC3 (configuration not stated),?,?,4,.,-3%,.
O=C(C1CCCN(Cc2ccc([N+](=O)[O-])cc2)C1)N1CCCCC1 (configuration not stated),-14%,-14%,-2,35,1%,-10
C(=C\c1ccnc2ccccc12)/c1ccc2ccccc2n1,7.1µM*,7.9µM*,.,.,5%,.
N/C(=N/OC(=O)c1ccc(Cl)cc1)c1ncc([N+](=O)[O-])s1,16µM*,21µM*,-10,-6,2%,-17
COc1ccc(/C(O)=C2/C(=O)C(=O)N(CCCN3CCOCC3)C2c2ccc(Cl)cc2)cc1 (configuration not stated),-15%,-8%,1,-19,0%,2
CCCCN(CC)Cc1ccc(CNC(=O)Nc2ccccc2)o1,18µM*,10µM*,-40,-10,2%,-10
CC1(C(=O)NS(=O)(=O)c2cccc(C#N)c2)CCN1C(=O)Cc1ccc(-c2ccccc2)cc1 (configuration not stated),-15%,-25%,4,46,0%,-15
